Source: PubChem BioAssay (Tox21)
Values joined by “and” are separate entries in the source; they are usually repeats but may differ in a detail not shown here. Equal entries are not always repeated. Records with an inconclusive call do not appear. Where a call stands in place of a potency, no number is given. The source holds several records for some structures; these can differ, active in one and inactive in another. Active and inactive are the calls of the source. Unless noted, the call rests on the fitted dose curve; in most records, active means well fitted curve in the direction sought with a large enough effect in the repeat runs; inconclusive means weak or mixed curves; inactive means no such curve, though single readings can be large; an effect the other way counts as inactive or inconclusive.

Experiments:
[1] = target: Thyrotropin-releasing hormone receptor (Homo sapiens) (UniProt P34981); test: qHTS assay to identify small molecule agonists of the thyrotropin-releasing hormone receptor (TRHR) signaling pathway (AID 1346891; calls by dose curve; further: potency means the concentration at half of the fitted maximal effect;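 on activation: HEK293 cells expressing TRHR with calcium dye readout; series mostly up to about 58 µM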)
Sequence of Thyrotropin-releasing hormone receptor (Homo sapiens) (P34981 whole entry, looked up): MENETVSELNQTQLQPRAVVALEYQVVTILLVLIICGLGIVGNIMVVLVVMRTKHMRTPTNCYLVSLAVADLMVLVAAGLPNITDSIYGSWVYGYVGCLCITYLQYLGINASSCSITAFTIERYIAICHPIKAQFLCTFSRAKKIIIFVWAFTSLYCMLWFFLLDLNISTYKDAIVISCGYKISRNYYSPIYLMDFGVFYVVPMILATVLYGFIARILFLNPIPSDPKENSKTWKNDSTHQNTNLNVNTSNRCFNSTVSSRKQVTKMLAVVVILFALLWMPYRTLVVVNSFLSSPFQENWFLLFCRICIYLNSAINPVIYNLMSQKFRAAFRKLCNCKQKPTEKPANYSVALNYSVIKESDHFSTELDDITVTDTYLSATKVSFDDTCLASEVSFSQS
How it was run: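 Cells: TRHR-Hek293, seeded and incubated 18 h. Dye loading: 2 h at 37 °C. Compound added from DMSO stock by pin tool. Read-out: kinetic calcium fluorescence over 3 min.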

[2] = Human pregnane X receptor (PXR) small molecule agonists, qHTS cell viability counter screen (AID 1346977); further: nearly all actives have a fitted effect of over 50% in size; further: potency means the concentration at half of the fitted maximal effect
How it was run: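 Cytotoxicity counter screen run in the same wells as the PXR luciferase assay, using PXR-Luc HepG2 cells in charcoal-stripped serum medium. Viability: CellTiter-Fluor fluorescence after 24hr compound treatment.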

[3] = Caspase-3/7 induction in HepG2 cells by small molecules, qHTS assay (AID 1346978); further: nearly all actives have a fitted effect of over 15% in size; further: potency means the concentration at half of the fitted maximal effect
How it was run: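 Wild-type HepG2 cells (2,000/well) were settled 5 h at 37 C, 5% CO2, then exposed to compounds in DMSO for 17 h. Caspase-3/7 activity was read by luminescence 30 min after adding Caspase-Glo 3/7 reagent at room temperature.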

[4] = Caspase-3/7 induction in CHO-K1 cells by small molecules, qHTS cell viability counter screen (AID 1346979); further: nearly all actives have a fitted effect of over 35% in size; further: potency means the concentration at half of the fitted maximal effect
How it was run: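 Cytotoxicity counter screen run in parallel with the caspase-3/7 assay: CHO-K1 cells, 16hr compound treatment at 37C, then CellTiter-Fluor for 1hr before fluorescence reading.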

[5] = Caspase-3/7 induction in CHO-K1 cells by small molecules, qHTS assay (AID 1346980); further: nearly all actives have a fitted effect of over 15% in size; further: potency means the concentration at half of the fitted maximal effect
How it was run: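 Wild-type cells were seeded at 1,500 per well and settled 5 hr at 37 C, 5% CO2, then exposed to DMSO-dissolved compounds for 17 hr. Caspase-Glo 3/7 reagent was added, and luminescence was read after 30min at room temperature.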

[6] = Caspase-3/7 induction in HepG2 cells by small molecules, qHTS cell viability counter screen (AID 1346981); further: nearly all actives have a fitted effect of over 30% in size; further: potency means the concentration at half of the fitted maximal effect
How it was run: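 In this quantitative HTS counter screen, compounds delivered in DMSO were left on unmodified HepG2 cells for 16 hr at 37 C. Viability was then determined fluorometrically with CellTiter-Fluor, in parallel with caspase-3/7 induction in the same wells.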

[7] = target: Nuclear receptor subfamily 1 group I member 2 (Homo sapiens) (UniProt O75469); test: Human pregnane X receptor (PXR) small molecule agonists, qHTS assay (AID 1346982); further: nearly all actives have a fitted effect of over 35% in size; further: potency means the concentration at half of the fitted maximal effect
Sequence of Nuclear receptor subfamily 1 group I member 2 (Homo sapiens) (O75469 whole entry, looked up): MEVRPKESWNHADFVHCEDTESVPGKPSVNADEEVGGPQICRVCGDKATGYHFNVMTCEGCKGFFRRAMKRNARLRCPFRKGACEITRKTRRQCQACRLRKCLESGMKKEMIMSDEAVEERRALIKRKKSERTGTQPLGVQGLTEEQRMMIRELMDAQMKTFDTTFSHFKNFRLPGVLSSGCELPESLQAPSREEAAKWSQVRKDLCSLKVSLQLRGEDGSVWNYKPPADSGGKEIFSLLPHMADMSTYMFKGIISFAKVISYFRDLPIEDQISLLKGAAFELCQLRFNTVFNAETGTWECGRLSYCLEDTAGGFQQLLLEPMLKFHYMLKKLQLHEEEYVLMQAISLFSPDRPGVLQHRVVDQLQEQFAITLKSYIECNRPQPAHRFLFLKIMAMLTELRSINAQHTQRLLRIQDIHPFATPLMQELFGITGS
How it was run: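 Reporter HepG2 cells expressing PXR-Luc are cultured in charcoal-stripped FBS (5%), treated with compounds for 24 hr at 37 C, and assayed by ONE-Glo luminescence after 30 min at room temperature.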

[8] = target: Nuclear receptor subfamily 1 group I member 2 (Rattus norvegicus) (UniProt Q9R1A7); test: Rat pregnane X receptor (rPXR) activation by small molecules, qHTS assay (AID 1346983); conditions: rPXR luciferase reporter cells, One-Glo luminescence, 24 h; max activation: stronger effect = higher value; further: nearly all actives have a fitted effect of over 20% in size
Sequence of Nuclear receptor subfamily 1 group I member 2 (Rattus norvegicus) (Q9R1A7 whole entry, looked up): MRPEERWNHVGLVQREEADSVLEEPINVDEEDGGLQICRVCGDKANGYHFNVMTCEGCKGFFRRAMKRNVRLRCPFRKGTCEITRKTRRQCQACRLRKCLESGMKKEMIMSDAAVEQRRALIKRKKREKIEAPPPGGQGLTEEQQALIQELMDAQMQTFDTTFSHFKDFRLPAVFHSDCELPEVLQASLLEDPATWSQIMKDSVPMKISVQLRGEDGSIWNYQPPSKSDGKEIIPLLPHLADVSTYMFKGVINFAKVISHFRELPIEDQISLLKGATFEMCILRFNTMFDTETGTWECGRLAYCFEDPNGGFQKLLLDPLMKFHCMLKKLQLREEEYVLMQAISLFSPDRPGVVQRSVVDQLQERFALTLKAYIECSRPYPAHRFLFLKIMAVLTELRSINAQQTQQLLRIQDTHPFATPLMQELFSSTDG
How it was run: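 Cell-based rPXR luciferase reporter assay, 2,000 cells per well, rested 5hr at 37 C before compound addition in DMSO, then 24 hr at 37 C. One-Glo reagent was added and luminescence read after 30 min at room temperature.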

[9] = target: Nuclear receptor subfamily 1 group I member 2 (Homo sapiens) (UniProt O75469); test: CYP3A4 induction through human pregnane X receptor (PXR) by small molecules, qHTS assay (AID 1346984); further: nearly all actives have a fitted effect of over 40% in size
How it was run: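 Induction measured in HepG2-based DPX-2 cells co-expressing human PXR and a CYP3A4 promoter-driven luciferase. After a 24-hour compound exposure, cells received CYP3A4 luciferin substrate at 3uM final for 3 hours, and light output was then recorded.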

[10] = target: Nuclear receptor subfamily 1 group I member 2 (Homo sapiens) (UniProt O75469); test: Human pregnane X receptor (PXR) activation by small molecules, qHTS assay (AID 1346985); further: nearly all actives have a fitted effect of over 40% in size
How it was run: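 DPX-2 cells (HepG2 co-transfected with a PXR response element and a CYP3A4-promoter luciferase construct) were seeded at 2,000 per well, rested 5 hr at 37C, then exposed to DMSO-dissolved compounds for 24 hr. Activation was read as luciferase luminescence.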

SMILES	Potency [1]	Potency [2]	Potency [3]	Potency [4]	Potency [5]	Potency [6]	Potency [7]	max activation [8]	outcome [9]	outcome [10]
CCOC(=O)/C=C\C(=O)OCC	inactive	inactive	inactive	inactive	inactive	inactive	–	–	–	–
COC(=O)c1ccc(C(=O)OC)cc1	inactive	7.08 µM (active) and inactive	9.82 µM (active) and inactive	780 nM (active) and inactive	inactive	inactive	2.2 µM (active) and inactive	–	–	–
CC(C)Cc1ccccc1	inactive	inactive	inactive	inactive	inactive	inactive	inactive	–	–	–
O=C(O)c1cc(-c2ccccc2)nc2ccccc12	inactive	inactive	inactive	inactive	inactive	inactive	inactive	–	–	–
NS(=O)(=O)c1cc2c(cc1Cl)NC=NS2(=O)=O	inactive	inactive	inactive	inactive	inactive	inactive	–	–	–	–
Cc1cc(O)c2c(c1)C(=O)c1cc(O)cc(O)c1C2=O	inactive	29.9 µM (active)	inactive	48.6 µM (active)	inactive	26.7 µM (active) and 21.7 µM (active)	29.9 µM (active) and 21.7 µM (active)	–	–	–
CCCCCCCCCCCCN	inactive and 38.9 µM (active)	inactive and 30.6 µM (active)	inactive and 61.1 µM (active)	inactive and 30.6 µM (active)	inactive	inactive	inactive	–	–	–
COC(=O)c1ccccc1O	inactive	inactive	inactive	inactive	inactive	inactive	34.4 µM (active) and inactive	-0.564% (inactive)	inactive	inactive
C=C(C)C(=O)OCC(CC)(COC(=O)C(=C)C)COC(=O)C(=C)C	inactive	inactive	inactive	inactive	inactive	inactive	–	–	–	–
Nc1cc(-c2ccncc2)c[nH]c1=O	inactive	inactive	inactive	inactive	inactive	inactive	inactive	-1.94% (inactive)	inactive	inactive
CC[Si](OC(C)=O)(OC(C)=O)OC(C)=O	inactive	inactive	inactive	inactive	inactive	inactive	48.5 µM (active) and 48.6 µM (active)	–	–	–
CCCCC(CC)COC(=O)CCCCCCCC(=O)OCC(CC)CCCC (centres undefined)	inactive	inactive	inactive	43.3 µM (active) and inactive	inactive	inactive	24.3 µM (active) and inactive	–	–	–
c1ccc2[nH]cnc2c1	inactive	inactive	inactive	inactive	inactive	inactive	inactive	–	–	–
Cc1cc(Cc2ccc(N)c(C)c2)ccc1N	inactive	inactive	inactive	inactive	inactive	inactive	61.1 µM (active)	–	–	–
O=[N+]([O-])C(CO)(CO)CO	inactive	758 nM (active) and inactive	inactive	1.7 µM (active) and inactive	inactive	4.26 µM (active) and inactive	–	–	–	–
CC(C)(CO)COC(=O)C(C)(C)CO	inactive	inactive	inactive	inactive	inactive	inactive	–	–	–	–
OCC1CCCO1 (centres undefined)	inactive	inactive	inactive	inactive	inactive	inactive	inactive	–	–	–
CCC(C)C=O (centres undefined)	inactive	inactive	inactive	inactive	inactive	inactive	inactive	–	–	–
O=C(Oc1ccccc1)c1ccc(O)cc1	inactive	inactive	inactive	inactive	inactive	inactive	–	–	–	–
OC1CCCC1	inactive	inactive	inactive	inactive	inactive	inactive	30.6 µM (active) and inactive	–	–	–
CC(C)(C)C1CCC(O)CC1 (centres undefined)	inactive	inactive	inactive	inactive	inactive	inactive	inactive	–	–	–
ClC1=C(Cl)C(Cl)(Cl)C(Cl)=C1Cl	inactive	inactive	inactive	inactive	inactive and 68.6 µM (active)	inactive	–	–	–	–
CCOC(=O)C1OC1c1ccccc1 (centres undefined)	inactive	inactive	inactive	inactive	inactive	inactive	–	–	–	–
CCCCC(CC)COC(=O)/C=C\C(=O)OCC(CC)CCCC (centres undefined)	inactive	inactive	inactive	inactive	inactive	inactive	48.5 µM (active) and inactive	–	–	–
O=C(O)c1ccc([N+](=O)[O-])cc1	inactive	inactive	inactive	inactive	inactive	inactive	–	–	–	–
NC(=O)/N=N/C(N)=O	inactive	inactive	inactive	inactive	inactive	inactive	inactive	–	–	–
